Reference: PubChem BioAssay (NCATS)
Values joined by “and” are separate entries in the source; they are usually repeats but may differ in a detail not shown here. Identical values can stand only once. Results filed as inconclusive are left out. Active and inactive are the calls of the source. Unless noted, calls come from the whole dose curve; as a rule, active = well fitted curve in the direction sought with a large enough effect; inconclusive = small, poorly fitted or top-dose-only effect, or another doubt; inactive = no such curve, though single readings can be large; an effect the other way counts as inactive or inconclusive.

Assays:
[1] = target: Cellular tumor antigen p53 (Homo sapiens) (UniProt P04637); test: Primary qHTS for small molecule compounds that upregulate eGFP-tagged delta133p53alpha (in C-terminal) cells. (AID 2060324); details: NCI-H358 delta133p53alpha-eGFP (C-terminal tag), GFP fluorescence imaging, 24 h; series mostly up to 57.5 µM
Cellular tumor antigen p53 (Homo sapiens), sequence (P04637 whole entry, looked up): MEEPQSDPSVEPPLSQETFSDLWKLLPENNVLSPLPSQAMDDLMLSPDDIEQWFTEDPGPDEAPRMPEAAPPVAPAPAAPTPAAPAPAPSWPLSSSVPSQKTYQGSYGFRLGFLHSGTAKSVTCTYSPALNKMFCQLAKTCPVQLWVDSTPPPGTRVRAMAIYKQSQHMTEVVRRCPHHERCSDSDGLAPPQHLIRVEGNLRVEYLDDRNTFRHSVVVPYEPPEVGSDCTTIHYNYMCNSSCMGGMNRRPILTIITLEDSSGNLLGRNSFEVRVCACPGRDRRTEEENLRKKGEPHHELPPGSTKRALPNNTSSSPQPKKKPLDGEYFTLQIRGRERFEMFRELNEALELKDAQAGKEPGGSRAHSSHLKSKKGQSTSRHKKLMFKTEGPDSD
Summary of the method: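 NCI-H358 cells pre-induced 24 h with 100 ng/ml doxycycline to express delta133p53alpha-eGFP, then dosed in doxycycline-free medium for 24 h at 37C. Fixed, Hoechst-stained; GFP intensity by laser scanning cytometry, normalized to DMSO wells.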

[2] = target: Aldehyde dehydrogenase, mitochondrial (Homo sapiens) (UniProt P05091); test: qHTS for Inhibitors of the Aldehyde Dehydrogenase Family (ALDH2) Validation screens (AID 2061302; active = well fitted inhibition curve with a large enough effect; title and protocol of this record describe different tests); details: ALDH inhibition qHTS; series mostly up to 42.6 µM
[3] = target: Cellular tumor antigen p53 (Homo sapiens) (UniProt P04637); test: Primary qHTS for small molecule compounds that upregulate eGFP-tagged delta133p53alpha (in N-terminal) cells. (AID 2060322); details: NCI-H358 eGFP-delta133p53alpha fluorescence, 24 h; activation: hits give high values; note: nearly all actives have a fitted effect of over 75% in size;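 for activation: 0% = DMSO vehicle and 100% = reference activator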
Summary of the method: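 NCI-H358 cells pre-induced 24 h with 10 ng/ml doxycycline to express N-terminal eGFP-delta133p53alpha, then dosed 24 h at 37C without doxycycline; fixed, Hoechst-stained, GFP intensity by laser scanning cytometry, normalized to DMSO (0%) and 57.5 uM 5-azacytidine (100%).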

[4] = BET inhibitor-based combinations targeting novel dependencies in MECOM-rearranged (r) AML: SET-2 cell line (AID 2202231); details: SET-2 AML cells viability, CellTiter-Glo luminescence, 48 h; viability: hits give low values, concentration not given here; note: nearly all actives have a fitted effect of over 35% in size;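 for viability: plate controls were DMSO treated cells for no effect and wells without cells for full effect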
Summary of the method: (§1)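 AML cell lines seeded at 500 cells/well, treated with 11-point dose curves for 48 h. Viability by CellTiter-Glo luminescence, normalised to DMSO and empty wells; activity expressed as AUC and per-cell-line Z-transformed AUC.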

[5] = BET inhibitor-based combinations targeting novel dependencies in MECOM-rearranged (r) AML: OCI-AML3 cell line (AID 2202232); details: CellTiter-Glo luminescence, 48 h; Potency: OCI-AML3 viability; series mostly up to 46 µM; note: nearly all actives have a fitted effect of over 35% in size
Summary of the method: as §1

[6] = BET inhibitor-based combinations targeting novel dependencies in MECOM-rearranged (r) AML: MV-4-11 cell line (AID 2202233); details: MV-4-11 AML viability, CellTiter-Glo luminescence, 48 h; series mostly up to 46 µM; note: nearly all actives have a fitted effect of over 45% in size
Summary of the method: (§2)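 Cells at 500/well were exposed for 48 hr to MIPE v5.0 drugs as 11-point dose curves. Viability was read by CellTiter-Glo luminescence and normalized to DMSO and empty-well controls. Activity was expressed as AUC and per-cell-line Z-AUC.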

[7] = BET inhibitor-based combinations targeting novel dependencies in MECOM-rearranged (r) AML: HNT-34 cell line (AID 2202234); details: HNT-34 AML viability, CellTiter-Glo luminescence, 48 h; series mostly up to 46 µM; note: nearly all actives have a fitted effect of over 35% in size
Summary of the method: as §2

[8] = BET inhibitor-based combinations targeting novel dependencies in MECOM-rearranged (r) AML: UCSD-AML1 cell line (AID 2202235); details: UCSD-AML1 AML cells viability, CellTiter-Glo, 48 h; series mostly up to 46 µM; note: nearly all actives have a fitted effect of over 40% in size
Summary of the method: as §2

[9] = BET inhibitor-based combinations targeting novel dependencies in MECOM-rearranged (r) AML: AML-191 cell line (AID 2202236; note: nearly all actives have a fitted effect of over 35% in size); details: AML-191 viability, CellTiter-Glo luminescence, 48 h; series mostly up to 46 µM
Summary of the method: as §1

[10] = BET inhibitor-based combinations targeting novel dependencies in MECOM-rearranged (r) AML: AML-194 cell line (AID 2202237; note: nearly all actives have a fitted effect of over 40% in size); details: AML-194 (MECOM-r AML) viability, CellTiter-Glo, 48 h; series mostly up to 46 µM
Summary of the method: as §1
Potency is the fitted concentration of half-maximal effect.

c1ccc2c(c1)[I+]c1ccccc1-2
active: Potency [1] 23900 nM | Potency [2] 7080 nM

C[C@@H]1C[C@@H]([C@H](O)CC2CC(=O)NC(=O)C2)C(=O)[C@@H](C)C1
active: Potency [3] 4.37 µM and 968 nM | Potency [4] 296 nM | Potency [5] 1660 nM | Potency [6] 525 nM | Potency [7] 263 nM | Potency [8] 263 nM | Potency [9] 742 nM | Potency [10] 833 nM

Cc1ncc(OC[C@@]2(c3cccc(F)c3)C[C@H]2C(=O)Nc2ccc(F)cn2)c(C)n1
inactive: activation [3] -13.1% | viability [4] 92.7% | Potency [5] | Potency [7] | Potency [8] | Potency [9] | Potency [10]

C[C@@H]1CC[C@H]2[C@@H](C)C(=O)O[C@@H]3O[C@@]4(C)CC[C@@H]1[C@]32OO4
inactive: activation [3] 0% | viability [4] 93.5% | Potency [8]
active: Potency [5] 1180 nM | Potency [9] 5250 nM

O=S(=O)(F)Cc1ccccc1
inactive: activation [3] 5.78% | viability [4] 112% | Potency [5] | Potency [7] | Potency [8] | Potency [10]

c1ccc2c(CN3CCNCC3)cccc2c1
inactive: activation [3] 12.1% | viability [4] 115% | Potency [7] | Potency [8] | Potency [9] | Potency [10]

C#CC1(O)CCC2C3CCC4=CC(=O)CCC4(C)C3CCC21C (stereo unspecified)
inactive: activation [3] 2.51% | viability [4] 107% | Potency [7] | Potency [10]

CN1[C@H]2CC(O)C[C@H]1[C@H]1O[C@H]12 (stereo partly specified)
inactive: activation [3] -21% | viability [4] 118% | Potency [7] | Potency [8] | Potency [9] | Potency [10]

C=C1C[C@@H]2[C@H](CC[C@]3(C)C(=O)CC[C@@H]23)[C@@]2(C)C=CC(=O)C=C12
active: Potency [6] 18600 nM
inactive: activation [3] -17.6%
